# From article PMC5540273 (PLoS ONE, 2017)
# Read-outs that look alike come from different tables or passages of the source.
# Experiments:
# [1] = tested on: T1, GRK2; conditions: concentration: 1 μM, replicates: in singlicate; n = 1
# T1 construct: gene ADRBK1
# [2] = tested on: T2, GRK3; conditions: concentration: 1 μM, replicates: in singlicate; n = 1
# T2 construct: gene ADRBK2
# [3] = tested on: GRK4; conditions: concentration: 1 μM, replicates: in singlicate; n = 1
# [4] = tested on: GRK7; conditions: concentration: 1 μM, replicates: in singlicate; n = 1
# [5] = tested on: GSK3A; conditions: concentration: 1 μM, replicates: in singlicate; n = 1
# [6] = tested on: GSK3B; conditions: n = 1
# [7] = tested on: T3, HASPIN; conditions: concentration: 1 μM, replicates: in singlicate; n = 1
# T3 construct: gene GSG2
# [8] = tested on: HCK; conditions: concentration: 1 μM, replicates: in singlicate; n = 1
# [9] = tested on: HIPK1; conditions: concentration: 1 μM, replicates: in singlicate; n = 1
# [10] = tested on: HIPK2; conditions: concentration: 1 μM, replicates: in singlicate; n = 1
# [11] = tested on: HIPK3; conditions: concentration: 1 μM, replicates: in singlicate; n = 1
# [12] = tested on: HIPK4; conditions: concentration: 1 μM, replicates: in singlicate; n = 1
# [13] = tested on: HPK1; conditions: concentration: 1 μM, replicates: in singlicate; n = 1
# [14] = tested on: HUNK; conditions: concentration: 1 μM, replicates: in singlicate; n = 1
# [15] = tested on: ICK; conditions: concentration: 1 μM, replicates: in singlicate; n = 1
# [16] = tested on: IGF1R; conditions: concentration: 1 μM, replicates: in singlicate; n = 1
# [17] = tested on: T4, IKK-alpha; conditions: concentration: 1 μM, replicates: in singlicate; n = 1
# T4 construct: gene CHUK
# [18] = tested on: T5, IKK-beta; conditions: concentration: 1 μM, replicates: in singlicate; n = 1
# T5 construct: gene IKBKB
# [19] = tested on: T6, IKK-epsilon; conditions: concentration: 1 μM, replicates: in singlicate; n = 1
# T6 construct: gene IKBKE
# [20] = tested on: INSRR; conditions: concentration: 1 μM, replicates: in singlicate; n = 1
# [21] = concentration: 1 μM, replicates: in singlicate
# 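Note: KINOMEscan kinase panel screen.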
structure (smiles),measurement,setting,value
COc1cccc(C2=C(Nc3cccc(C(=O)O)c3)C(=O)NC2=O)c1 [SB-390770],%Inh,[1],0%
same,%Inh,[2],22%
same,%Inh,[3],0%
same,%Inh,[4],0%
same,%Inh,[5],51%
same,%Inh,[6]; 1 µM,31%
same,%Inh,[7],10%
same,%Inh,[8],0%
same,%Inh,[9],0%
same,%Inh,[10],0%
same,%Inh,[11],1%
same,%Inh,[12],7%
same,%Inh,[13],5%
same,%Inh,[14],20%
same,%Inh,[15],0%
same,%Inh,[16],8%
same,%Inh,[17],0%
same,%Inh,[18],6%
same,%Inh,[19],0%
same,%Inh,[20],19%
Nc1nc(N)c2nc(-c3ccccc3)[nH]c2n1 [SKF-12778],%Inh,[1],13%
same,%Inh,[2],9%
same,%Inh,[3],18%
same,%Inh,[4],4%
same,%Inh,[5],0%
same,%Inh,[6]; [21],0%
same,%Inh,[7],0%
same,%Inh,[8],3%
same,%Inh,[9],5%
same,%Inh,[10],11%
same,%Inh,[11],10%
same,%Inh,[12],13%
same,%Inh,[13],57%
same,%Inh,[14],11%
same,%Inh,[15],15%
same,%Inh,[16],15%
same,%Inh,[17],4%
same,%Inh,[18],17%
same,%Inh,[19],12%
same,%Inh,[20],12%
Cc1cccc(-c2nc(Nc3ccc4c(cnn4C)c3)c3ccccc3n2)n1 [GW876731],%Inh,[1],16%
same,%Inh,[2],5%
same,%Inh,[3],0%
same,%Inh,[4],15%
same,%Inh,[5],18%
same,%Inh,[6]; [21],0%
same,%Inh,[7],11%
same,%Inh,[8],0%
same,%Inh,[9],0%
same,%Inh,[10],14%
same,%Inh,[11],0%
same,%Inh,[12],14%
same,%Inh,[13],0%
same,%Inh,[14],35%
same,%Inh,[15],10%
same,%Inh,[16],0%
same,%Inh,[17],1%
same,%Inh,[18],13%
same,%Inh,[19],21%
same,%Inh,[20],15%
Cc1ccc(Oc2ccc(Nc3ncnc4cc[nH]c34)cc2C)cn1,%Inh,[1],0%
same,%Inh,[2],28%
same,%Inh,[3],0%
same,%Inh,[4],44%
same,%Inh,[5],0%
same,%Inh,[6]; [21],0%
same,%Inh,[7],8%
same,%Inh,[8],16%
same,%Inh,[9],20%
same,%Inh,[10],11%
same,%Inh,[11],24%
same,%Inh,[12],0%
same,%Inh,[13],0%
same,%Inh,[14],4%
same,%Inh,[15],33%
same,%Inh,[16],0%
same,%Inh,[17],0%
same,%Inh,[18],8%
same,%Inh,[19],50%
same,%Inh,[20],0%
C[C@@H]1CC[C@H](C(=O)NC2CCCCC2)CN1c1cc(-c2ccc3c(N)n[nH]c3c2)nc(N)n1 [GSK2291363],%Inh,[1],0%
same,%Inh,[2],32%
same,%Inh,[3],45%
same,%Inh,[4],0%
same,%Inh,[5],5%
same,%Inh,[6]; [21],17%
same,%Inh,[7],2%
same,%Inh,[8],0%
same,%Inh,[9],9%
same,%Inh,[10],0%
same,%Inh,[11],14%
same,%Inh,[12],0%
same,%Inh,[13],50%
same,%Inh,[14],0%
same,%Inh,[15],18%
same,%Inh,[16],30%
same,%Inh,[17],0%
same,%Inh,[18],0%
same,%Inh,[19],25%
same,%Inh,[20],0%
Nc1ncnc2c1ncn2-c1ccc(Cl)cc1 [AH2635],%Inh,[1],0%
same,%Inh,[2],41%
same,%Inh,[3],0%
same,%Inh,[4],0%
same,%Inh,[5],14%
same,%Inh,[6]; [21],0%
same,%Inh,[7],21%
same,%Inh,[8],0%
same,%Inh,[9],0%
same,%Inh,[10],0%
same,%Inh,[11],0%
same,%Inh,[12],0%
same,%Inh,[13],27%
same,%Inh,[14],19%
same,%Inh,[15],0%
same,%Inh,[16],0%
same,%Inh,[17],0%
same,%Inh,[18],0%
same,%Inh,[19],30%
same,%Inh,[20],0%
Cl.NS(=O)(=O)c1cccc(Nc2cc(-c3ccc(F)cc3)n[nH]2)c1 [GW824645],%Inh,[1],0%
same,%Inh,[2],21%
same,%Inh,[3],0%
same,%Inh,[4],0%
same,%Inh,[5],0%
same,%Inh,[6]; [21],6%
same,%Inh,[7],51%
same,%Inh,[8],13%
same,%Inh,[9],36%
same,%Inh,[10],10%
same,%Inh,[11],18%
same,%Inh,[12],18%
same,%Inh,[13],0%
same,%Inh,[14],58%
same,%Inh,[15],12%
same,%Inh,[16],0%
same,%Inh,[17],1%
same,%Inh,[18],9%
same,%Inh,[19],8%
same,%Inh,[20],0%
CCC(=O)c1c(-c2ccccc2)c2cc(Cl)ccc2c(=O)n1Cc1ccc(C(=O)O)cc1,%Inh,[1],0%
same,%Inh,[2],0%
same,%Inh,[3],16%
same,%Inh,[4],0%
same,%Inh,[5],3%
same,%Inh,[6]; [21],0%
same,%Inh,[7],42%
same,%Inh,[8],0%
same,%Inh,[9],10%
same,%Inh,[10],0%
same,%Inh,[11],0%
same,%Inh,[12],0%
same,%Inh,[13],0%
same,%Inh,[14],0%
same,%Inh,[15],0%
same,%Inh,[16],0%
same,%Inh,[17],0%
same,%Inh,[18],0%
same,%Inh,[19],0%
same,%Inh,[20],0%
